Compounds with a hit are over-represented: about 10% of the library has one in this group of screens.
NPR1 antag = Natriuretic polypeptide receptor (hNpr1) antagonism - Primary qHTS | HEK293 hNpr1 GloSensor cGMP, ANP-stimulated luminescence | Potency, µM (doses to about 46.3 µM), for inactives: at the highest dose activity change, negative = inhibition, hits mostly inhibitors | 76,000 tested, 1.6% active | AID 1347048, 2019; calls by dose curve; further: nearly all actives have a fitted effect of over 60% in size
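HEK293 cells stably expressing human Npr1 and cGMP GloSensor pGS-40F, loaded 2 h with 2% GloSensor reagent, given compound 30 min at room temperature. Luminescence read before and 20 min after 0.1 nM hNppA.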
HEK293 tox = Cytotoxic Profiling in HEK 293 Cell Line of Diverse Libraries Using Quantitative High-Throughput Screening | Potency, µM (series often up to 115 µM), for the others: at the top dose activity change, negative = cytotoxicity, actives largely listed as inhibitors | 94,000 tested, 6.6% active | HEK 293 viability, ATP luminescence (CellTiter-Glo), 48-72 h | AID 1345083, 2018; further: nearly all actives have a fitted effect of over 60% in size
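HEK 293 seeded at 250 cells/well receive compound via pintool. After 48 or 72 hr at 37 degree Celsius, 5% CO2 and 95% humidity, CellTiter-Glo is dispensed and luminescence read following 10 min at room temperature.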
GPT2 inh = Primary qHTS assay for inhibitors of Glutamate pyruvate transaminase 2 (GPT2) | 100,000 tested, 0.25% active | Alanine aminotransferase 2 (Homo sapiens), Q8TD30 | Potency, µM (titrated, usually from 57.7 µM), inactives show at the top dose activity change, negative = inhibition, hits mostly inhibitors | Recombinant GPT2, coupled pyruvate oxidase/HRP Amplex Red fluorescence; further: nearly all actives have a fitted effect of over 60% in size
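GPT2 10ng/uL, a-KG 250uM, L-Ala 2mM, HEPES pH7.5 + 0.0001% Tween; 30 min RT. Then Amplex mix (PO/HRP/ThPP), 30 min RT dark, fluorescence. AOA 50uM used as positive control.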
NIH3T3 tox = Cytotoxic Profiling in NIH 3T3 Cell Line of Diverse Libraries Using Quantitative High-Throughput Screening; NIH 3T3 viability, CellTiter-Glo ATP luminescence, 48-72 h; Potency, µM (series often up to 96.7 µM), inactives show at the top dose activity change, negative = cytotoxicity, most hits filed as inhibitors; 94,000 tested, 4.3% active; AID 1345082, 2018; further: nearly all actives have a fitted effect of over 55% in size
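Mouse fibroblast NIH 3T3 cells, 400 per well, received compound via pintool and were incubated for 48 or 72 hr prior to CellTiter-Glo ATP luminescence measurement.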
FLuc inh = Firefly luciferase inhibition profiling of diverse chemical library using quantitative high-throughput screening; purified P. pyralis luciferase, luminescence, biochemical; Potency, µM (doses to about 115 µM), usual class: inhibitors; 76,000 tested, 2.5% active; further: nearly all actives have a fitted effect of over 65% in size
Target sequence (P08659 whole entry, looked up): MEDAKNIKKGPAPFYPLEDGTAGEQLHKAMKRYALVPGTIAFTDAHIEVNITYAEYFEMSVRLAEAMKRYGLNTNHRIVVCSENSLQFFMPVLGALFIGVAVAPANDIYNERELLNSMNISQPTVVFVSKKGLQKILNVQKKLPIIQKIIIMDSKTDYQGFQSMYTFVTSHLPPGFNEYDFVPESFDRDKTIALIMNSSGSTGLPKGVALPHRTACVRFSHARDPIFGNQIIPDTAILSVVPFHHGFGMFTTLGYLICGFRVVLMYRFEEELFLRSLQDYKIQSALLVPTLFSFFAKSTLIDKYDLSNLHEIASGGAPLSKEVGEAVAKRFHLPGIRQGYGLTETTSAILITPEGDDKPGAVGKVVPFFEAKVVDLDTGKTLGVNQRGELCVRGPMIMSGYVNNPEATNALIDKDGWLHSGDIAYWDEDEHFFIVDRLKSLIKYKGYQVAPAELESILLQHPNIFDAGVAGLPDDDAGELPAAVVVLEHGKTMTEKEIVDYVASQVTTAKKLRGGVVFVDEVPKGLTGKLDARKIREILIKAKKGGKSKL
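Cell-free enzyme assay, 10nM P. pyralis luciferase, luciferin and ATP each at 10uM. Inhibition profiled over a 6-point titration, read as luminescence.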
* marks the source's active call; other numbers are inactive results; i = inactive; ? = inconclusive; / = no result given; [ ] = dose if it differs, or a comment. Unless noted, the call rests on the fitted dose curve; in most records, active means well fitted curve in the direction sought with a large enough effect; inconclusive means small, poorly fitted or top-dose-only effect, or another doubt; inactive means no such curve, though single readings can be large; an effect the other way counts as inactive or inconclusive. On the % scale 0 is the no-effect control and ±100 the full control effect; potency means the concentration at half of the fitted maximal effect.

SMILES	NPR1 antag	HEK293 tox	GPT2 inh	NIH3T3 tox	FLuc inh
O=C(NC1CCN(c2ccc3nnc(-c4ccccc4)n3n2)CC1)c1ccccc1F	/	?	/	-24%	/
Cc1ccc(C(=O)NC2CCCN(c3cc(-c4ccc(F)cc4)[nH]n3)C2)cn1 (stereo not drawn)	-2%	20µM*	?	-26%	?
COc1ccccc1-c1cccc(CN2CCC(NC(=O)Cc3cccc(Cl)c3)CC2)c1	/	?	?	25µM*	/
COc1ccc(N2CCN(C(=O)CCc3ccnc(N4CCOCC4)c3)CC2)cc1	-21%	-11%	-28%	-18%	i
CN(Cc1ccccc1)Cc1cn([C@H]2CO[C@H]3[C@@H]2OC[C@@H]3NS(=O)(=O)c2cccs2)nn1	3%	?	i	?	i
COc1ccccc1-c1cccc(CN2CCCC(C(=O)NCc3ccccc3)C2)c1 (stereo not drawn)	/	11µM*	i	?	/
Cc1c(CNC(=O)c2ccc3nc(-c4ccc(F)cc4)cn3c2)cnn1C	-15%	?	-9%	-22%	45µM*
CN1CCCC1c1nc(C2CN(C(=O)CCCc3nc4ccccc4[nH]3)C2)no1 (stereo not drawn)	5%	4%	i	0%	i
CC1(c2cccnc2)N(Cc2ccccc2)C(=O)OC12CCN(C(=O)c1cnccn1)CC2 (stereo not drawn)	-9%	-15%	-24%	28µM*	i
Cc1ccc([S+](=O)([O-])N2CCN(CCn3nc4n(c3=O)CCCC4)CC2)cc1	/	i	/	4%	/
Cc1ccccc1C(=O)N1CCN(c2ccc3nnc(C4CC4)n3n2)CC1	/	-8%	/	-14%	/
CCn1c(=O)c(-c2ccc(Cl)cc2Cl)cc2cnc(Nc3ccc(N4CCNCC4)c(F)c3)nc21	/	/	i	/	/
COc1cccc(NC(=O)N2CCC(c3cc(-c4cccc(C)c4)n[nH]3)CC2)c1	-24%	?	-13%	40µM*	i
CC1=C[C@@H](CNC(=O)CCCC(=O)O)[C@H](C(C)C)C[C@H]1Cc1nc2c(C)cccc2[nH]1	4%[70.6 µM]	-17%[172 µM]	i	-27%[174 µM]	i
CNC(=O)c1cc(C2CC2)nc2onc(C3CCN(C(=O)c4ccc(C)cc4)CC3)c12	/	4%	/	-20%	/
CC(C)CCN1CCC2(Cc3ccccc3CNC2=O)C1 (stereo not drawn)	/	-16%[172 µM]	-6%[88.5 µM]	-16%[138 µM]	/
Cn1cnc(S(=O)(=O)N2CCCC(Cc3noc(-c4ccccc4)n3)C2)c1 (stereo not drawn)	2%	?	?	?	35µM*
O=c1cc(-c2ccncc2)oc2c(-c3cccc(CO)c3)nccc12	5%[70.6 µM]	-26%[172 µM]	i	45µM*	i
COCC(C)NC(=O)c1csc2nc(-c3cccc(C(F)(F)F)c3)cn12 (stereo not drawn)	-2%	?	-19%	?	i
COCC(=O)N1CCCC(c2nn(-c3ccc(OC)cc3)c(=O)[nH]2)C1 (stereo not drawn)	21%[70.6 µM]	-28%[172 µM]	3%[88.5 µM]	-26%[138 µM]	i
Cc1cc(F)cc(CN2CCc3nc(C(=O)Nc4ccccc4)oc3CC2)c1	13µM*	?	i	25µM*	22µM*
CCOCCCNC(=O)c1cc(-c2ccccc2C(F)(F)F)nc2c1cnn2C	/	-11%	/	-16%	/
Cc1ccc(C(=O)N2CCCN(c3cc(-c4ccc(C)c(C)c4)[nH]n3)CC2)cc1C	-11%	35µM*	?	?	i
Cc1ccc(-c2c(C(=O)NCc3cccs3)nc3sccn23)cc1	/	?	i	-11%[138 µM]	/
CC(c1cccs1)N(C)Cc1cccc2ccccc12 (stereo not drawn)	19%[70.6 µM]	112µM*	i	?	?
SMILES	NPR1 antag	HEK293 tox	GPT2 inh	NIH3T3 tox	FLuc inh
CN(C)c1ccc(CN2CCC3(C2)C(=NC2CCCCC2)NC(=O)N3c2cc(F)cc(F)c2)cc1 (stereo not drawn)	/	?	i	?	/
O=C1NCCCCCCN(C(=O)CC2CCCCC2)[C@H]2C[C@H](c3nc(Cc4ccccc4)no3)C[C@@H]12	-8%	?	3%	35µM*	i
COCCCNC(=O)c1ccc(Cn2ccn3nc4c(c3c2=O)CCCC4)cc1	3%	?	-5%	?	i
COc1ccccc1N1CCN(C(=O)Cn2cccc2-c2nc(-c3ccc(F)cc3)no2)CC1	-4%	40µM*	-9%	?	i
CC(=O)N1CCC(Cc2ccc(C(=O)Nc3ccc(C)cc3)cc2)CC1	10µM*	?	i	?	?
O=C(Nc1ccccc1)N1CCN(C(=O)c2cccc(-c3ccccn3)c2)CC1	/	i	-2%	-6%	/
COc1ccc(-c2c(C(=O)NCC3CCCCC3)nc3sccn23)cc1	/	?	i	?	/
O=C1COCC2(CN1Cc1ccccc1)CN(c1cccnc1)C2	-2%[70.6 µM]	-29%[172 µM]	?	89µM*	i
O=C(NCC1CCOCC1)c1ccc(C(F)(F)F)cc1	0%	1%	i	i	i
CN(C)c1ccc(CN2CC[C@H](c3nc4cc(Cl)ccc4o3)C2)cc1	?	?	2%[88.5 µM]	112µM*	?
COc1ccccc1N1CCN(C(=O)Nc2n[nH]c(Cc3ccccc3)n2)CC1	-17%	25µM*	5%	?	i
Cc1noc(C)c1S(=O)(=O)N1CCCC(CCc2ccc(F)c(F)c2)C1 (stereo not drawn)	-15%	45µM*	i	?	i
CC(C)CCN1C(=O)CC[C@]2(C(=O)N3CCC(C)CC3)CCCC[C@@H]12	-7%	?	-7%	-25%	i
COc1ccccc1CN1CC(c2noc(-c3cc(C)cc(C)c3)n2)CC1=O (stereo not drawn)	4%	45µM*	1%	?	i
COc1ccc(C(=O)N2CCC(c3n[nH]c(=O)n3-c3ccc(C)cc3)CC2)cn1	0%	-4%	i	28µM*	i
C=CCc1ccc(O[C@@H]2O[C@H](CO[C@@H]3O[C@H](CO)[C@@H](O)[C@H](O)[C@H]3O)[C@@H](O)[C@H](O)[C@H]2O)c(O)c1	/	/	i	/	/
COc1ccc(CC2(CO)CCN(c3cc(OC)nc(N)n3)CC2)cc1	?	45µM*	-6%	-28%	i
Cn1cccc1CN1CC[C@@H]2C(=O)NCCCCCCN(Cc3ccncc3)[C@@H]2C1	6%	?	i	-20%	i
CNC(=O)CCn1ncc2cc(OCc3ccccc3-c3ccc(F)c(Cl)c3)ccc21	?	100µM*	2%[88.5 µM]	79µM*	?

Source: PubChem
